High-throughput results: PubChem, National Center for Advancing Translational Sciences (NCATS)
Sampled rows, rich in hits. Any-hit rate of the full collection: about 7.4%.
SMN2 splice enh – enhancers of SMN2 splice variant expression; HEK293 SMN2-luciferase splicing reporter, luminescence, 30-36 h; Potency, µM (top dose mostly 46.1 µM), without a hit: at the top dose activity change, positive = activation, most hits filed as activators; 2.8% of 210,000 active; also: % of control where 0% means no effect; nearly all actives have a fitted effect of over 55% in size
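qHTS luciferase splicing reporter: luminescence rises when SMN2 exon 7 is included in transfected HEK293 cells. Compound exposure lasted 30-36 h at 37C, with 4.5 mM final sodium butyrate as control, followed by a ONE-Glo read.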
FLuc modulator – counter-screen for miR-21 project: firefly luciferase inhibitors or activators | P08659 | purified FLuc, Km substrates, luminescence inhibition | 6.9% of 360,000 active | Potency, µM (top dose mostly 57.5 µM), without a hit: at the top dose activity change, negative = inhibition, actives largely listed as inhibitors;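 also: plate controls were vehicle for no effect and reference inhibitor for full effect; nearly all actives have a fitted effect of over 55% in size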
Target sequence (P08659 whole entry, looked up): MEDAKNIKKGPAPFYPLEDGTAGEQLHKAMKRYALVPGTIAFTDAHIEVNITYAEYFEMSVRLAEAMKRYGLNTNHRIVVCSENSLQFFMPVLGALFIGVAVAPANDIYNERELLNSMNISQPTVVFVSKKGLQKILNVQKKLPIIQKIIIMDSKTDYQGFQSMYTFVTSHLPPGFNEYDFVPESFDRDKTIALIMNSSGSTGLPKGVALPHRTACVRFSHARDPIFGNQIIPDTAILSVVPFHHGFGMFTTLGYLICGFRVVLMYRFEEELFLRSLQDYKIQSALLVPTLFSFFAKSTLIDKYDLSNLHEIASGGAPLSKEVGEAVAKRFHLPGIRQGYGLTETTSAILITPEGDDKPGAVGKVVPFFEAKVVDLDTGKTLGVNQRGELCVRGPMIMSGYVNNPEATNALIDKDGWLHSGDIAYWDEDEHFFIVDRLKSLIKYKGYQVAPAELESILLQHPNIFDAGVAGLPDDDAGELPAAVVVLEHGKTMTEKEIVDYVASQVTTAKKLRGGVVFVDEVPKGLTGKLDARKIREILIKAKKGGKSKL
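Biochemical qHTS of compounds, final roughly 60 µM downward over six points, against 10 nM purified firefly luciferase using Km concentrations of substrates (10 uM D-luciferin, 10 uM ATP) in Tris acetate pH 7.5 buffer; luminescence output.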
KinaseGlo FLuc – counter-screen: inhibitors of Kinase-Glo firefly luciferase. AID 1379. Potency, µM (highest dose often 38.3 µM), for the others: top-dose activity change, negative = inhibition, usual class: inhibitors. Q27757. 0.28% of 200,000 active. Kinase-Glo luciferase, ATP luminescence, 8 min; also: % is scaled to controls: 0 for no effect and ±100 for the full control effect; nearly all actives have a fitted effect of over 60% in size
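Luminescence was the read-out, taken after 8-minute incubation at ambient temperature. Luciferase turned over luciferin with 10 uM ATP in imidazole pH 7.2 buffer containing KCl, MgCl2, Tween 20 and BSA.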
NPC1 prom act – NPC1 promoter activation; Huh7 NPC1 promoter luciferase reporter, 24 h; Potency, µM (titrated, usually from 9.22 µM), for the others: at the highest dose activation, usual class: activators; AID 485313; 2.4% of 320,000 active; also: % of control where 0% means no effect; nearly all actives have a fitted effect of over 60% in size
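Cells: Huh7 expressing luciferase under the NPC1 promoter, 1500/well. Seeded 2 h, compound added, incubated 24 h at 37 °C. Luciferase reagent, 10 min ambient, then luminescence.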
Rab9 promoter act – Rab9 promoter activation; Huh7 Rab9 promoter-luciferase reporter, luminescence, 24 h; 2.8% of 320,000 active; Potency, µM (top dose mostly 9.22 µM), inactives show at the highest dose activation, negative = inhibition, hits mostly activators; AID 485297; also: % of control where 0% means no effect; nearly all actives have a fitted effect of over 60% in size
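Quantitative HTS format; Huh7 Rab9-luciferase reporter cells (1500/well) receive compound 2 h post-plating, incubate 24 h at 37 °C, then get luciferase reagent for 10 min before luminescence reading.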
ELG1 genotoxic – induces genotoxicity in HEK293T cells with luciferase-tagged ELG1. HEK293T ELG1-luciferase reporter, luminescence, 16 h. Potency, µM (doses to about 46 µM), inactives show top-dose activity change, positive = activation, hits mostly activators. 1.3% of 330,000 active; also: % of control where 0% means no effect; nearly all actives have a fitted effect of over 60% in size
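ELG1-luciferase HEK293T cells, 2,000/well; compound pinned in; 16 hr, 37 °C, 5% CO2; ONE-Glo, 30 min RT; luminescence on CCD imager.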
* marks the source's active call; other numbers are inactive results; [ ] = another dose, or the depositor's remark. Calls follow the shape of the dose curve; as a rule, active = well fitted curve in the direction sought with a large enough effect; inconclusive = small, poorly fitted or top-dose-only effect, or another doubt; inactive = no such curve, though single readings can be large; an effect the other way counts as inactive or inconclusive. Potency is read from the fitted curve at half-maximal effect.

Results for COc1ccccc1-n1nc(-c2ccccc2)c2cnc3cc(C(F)(F)F)ccc3c21 ?
SMN2 splice enh: 0%; FLuc modulator: -9%

What do the screens show for `CCSc1nnc(NC(=O)[C@H](C)NC(=O)c2ccccc2Cl)s1`?
SMN2 splice enh: 2%; FLuc modulator: -12%; KinaseGlo FLuc: 0%; NPC1 prom act: 0%; Rab9 promoter act: -1%; ELG1 genotoxic: -2%

What do the screens show for `O=C(c1cccc(-c2ccccc2)c1)N1CC[C@@H](N2CCC(O)CC2)[C@H](O)C1`?
FLuc modulator: -3%; NPC1 prom act: -2%; Rab9 promoter act: -5%; ELG1 genotoxic: 3%

What do the screens show for `Cc1cc(C(=O)Nc2nc(C)c(C(=O)N(C)C)s2)ccc1[N+](=O)[O-]`?
SMN2 splice enh: 1.8µM*; FLuc modulator: 4.3µM*; KinaseGlo FLuc: -4%; NPC1 prom act: 0.35µM*; Rab9 promoter act: 0.45µM*; ELG1 genotoxic: 2.6µM*

What do the screens show for `Cc1noc(C)c1C(=O)Nc1cccc(S(=O)(=O)N2CCOCC2)c1`?
FLuc modulator: 3%; NPC1 prom act: -1%; Rab9 promoter act: 0%; ELG1 genotoxic: 2%

Results for C[C@@H]1CC=C[C@H]2[C@H]1C(=O)N(Cc1ccccc1)[C@H]2c1cccc([N+](=O)[O-])c1 ?
FLuc modulator: 1%; NPC1 prom act: 1%; Rab9 promoter act: -6%; ELG1 genotoxic: -4%

What do the screens show for `Cc1nn(CC(=O)NC2CCCCC2)c(=O)c2cc3cc(F)ccc3n12`?
SMN2 splice enh: -2%; FLuc modulator: -1%

How did COc1ccc(C/C(N)=N/OC(=O)c2cccs2)cc1 do in these assays?
FLuc modulator: -13%; KinaseGlo FLuc: 1%; NPC1 prom act: 10%; Rab9 promoter act: 1%; ELG1 genotoxic: 2%

What do the screens show for `CC(=O)O[C@]1(C)N=NC2(CCCCC2)O1`?
SMN2 splice enh: -14%[9.22 µM]; KinaseGlo FLuc: -2%[7.66 µM]

What do the screens show for `CCC(=O)N1CCN(c2nc(-c3ccc(Cl)cc3)cs2)CC1`?
SMN2 splice enh: -42%; FLuc modulator: 27µM*; KinaseGlo FLuc: 2%; NPC1 prom act: 2%; Rab9 promoter act: 1%; ELG1 genotoxic: 4%

What do the screens show for `Oc1cccc(/C=N/N=C/c2cccc(O)c2O)c1O`?
FLuc modulator: 1.7µM*; NPC1 prom act: -23%; Rab9 promoter act: -33%; ELG1 genotoxic: inconclusive

How did COc1ccc(-c2cn3cc(Br)cnc3n2)cc1 do in these assays?
SMN2 splice enh: 10µM*; FLuc modulator: inconclusive; KinaseGlo FLuc: -8%; NPC1 prom act: 9%; Rab9 promoter act: inconclusive; ELG1 genotoxic: 21µM*

How did COc1ccc2c(c1)C(=NN)c1cc(OC)ccc1-2 do in these assays?
SMN2 splice enh: -10%; FLuc modulator: 11µM*; KinaseGlo FLuc: 4%; NPC1 prom act: 29%; Rab9 promoter act: inconclusive; ELG1 genotoxic: 4%

Results for N/C(=N\OC(=O)/C=C/c1ccccc1)c1ccncc1 ?
SMN2 splice enh: 3%; FLuc modulator: 6µM*; KinaseGlo FLuc: -3%; NPC1 prom act: 3.2µM*; Rab9 promoter act: 1.8µM*; ELG1 genotoxic: inconclusive

Results for Cc1c(-c2nc(N)nc(Nc3ccc(F)cc3)n2)oc2ccccc12 ?
SMN2 splice enh: 16µM*; FLuc modulator: inconclusive; KinaseGlo FLuc: 0%; NPC1 prom act: 2.2µM*; Rab9 promoter act: 1.8µM*; ELG1 genotoxic: 2.3µM*

What do the screens show for `CC(C)(C)c1ccc(C(=O)Nc2ccc(C(=O)NCc3cccnc3)cc2)cc1`?
FLuc modulator: 12µM*; NPC1 prom act: 4%; Rab9 promoter act: 15%; ELG1 genotoxic: -21%

How did COc1cc(Cl)ccc1OCc1cc(C(=O)NCCCN2CCCC2=O)no1 do in these assays?
FLuc modulator: 21µM*; NPC1 prom act: 3%; Rab9 promoter act: 4%; ELG1 genotoxic: 1%

What do the screens show for `CCOC(=O)c1cc(-c2ccc(F)cc2)n(CC(=O)NCc2cccnc2)c1C`?
SMN2 splice enh: -13%; FLuc modulator: -2%; KinaseGlo FLuc: 2%; NPC1 prom act: -5%; Rab9 promoter act: 0%; ELG1 genotoxic: 3%

What do the screens show for `Cc1cc(C)nc(NC(=NCCc2c[nH]c3ccccc23)NC(=O)c2ccco2)n1`?
SMN2 splice enh: -14%; FLuc modulator: 0%; KinaseGlo FLuc: 0%; NPC1 prom act: 9%; Rab9 promoter act: -3%; ELG1 genotoxic: -24%

How did O=C(Nc1cccc([N+](=O)[O-])c1)c1ccncc1 do in these assays?
SMN2 splice enh: -10%; FLuc modulator: 1%; KinaseGlo FLuc: 5%; NPC1 prom act: -4%; Rab9 promoter act: -1%; ELG1 genotoxic: 5%

What do the screens show for `CC(C)=C1C2CCC1C1C(=O)N(c3nc(-c4ccccc4)c(C)s3)C(=O)C21` (stereo not given)?
SMN2 splice enh: -15%; FLuc modulator: -7%; KinaseGlo FLuc: -1%; NPC1 prom act: 1%; Rab9 promoter act: -6%; ELG1 genotoxic: -2%

What do the screens show for `O=C(c1csnn1)N1CCC[C@@]2(CCN(c3ccccn3)C2)C1`?
SMN2 splice enh: 13%; KinaseGlo FLuc: 1%

Results for Cc1c(C(=O)NCC(C)C)sc2nc(-c3ccc(F)cc3)cn12 ?
SMN2 splice enh: 18%; FLuc modulator: -12%; KinaseGlo FLuc: 0%; NPC1 prom act: inconclusive; Rab9 promoter act: 2µM*; ELG1 genotoxic: inconclusive

What do the screens show for `COc1ccc(C2CC(=O)N(C)c3ccccc3S2)cc1OC` (stereo not given)?
SMN2 splice enh: 21%; FLuc modulator: inconclusive; KinaseGlo FLuc: 2%; NPC1 prom act: 25%; Rab9 promoter act: 4µM*; ELG1 genotoxic: 18µM*

What do the screens show for `CC(=O)NC1=NC(=O)/C(=C/c2cc(C)n(-c3ccc(NC(C)=O)cc3)c2C)S1`?
SMN2 splice enh: 12%; FLuc modulator: 5.4µM*; KinaseGlo FLuc: 4%; NPC1 prom act: inconclusive; Rab9 promoter act: inconclusive; ELG1 genotoxic: -4%

How did Cc1cc(C(=O)CN2C(=O)C(=O)N(C3CCCC3)C2=O)c(C)n1-c1ccc(F)cc1 do in these assays?
SMN2 splice enh: -1%; FLuc modulator: -17%; KinaseGlo FLuc: -3%; NPC1 prom act: 0%; Rab9 promoter act: 12%; ELG1 genotoxic: -9%

What do the screens show for `CCCOc1ccc(/C=N/NC(=O)CSc2ccccn2)cc1OC`?
FLuc modulator: 11µM*; NPC1 prom act: 2%; Rab9 promoter act: inconclusive; ELG1 genotoxic: 13%

How did Cc1cc(C(=O)CN2C(=O)C(=O)N(CC(C)C)C2=O)c(C)n1-c1ccccc1F do in these assays?
SMN2 splice enh: 16%; FLuc modulator: 17µM*; KinaseGlo FLuc: -2%; NPC1 prom act: 2%; Rab9 promoter act: 23%; ELG1 genotoxic: 5%

How did CCC1Oc2ccccc2C(=O)N(CC(=O)c2ccc3c(c2)OCCO3)C1=O (stereo not given) do in these assays?
FLuc modulator: 4.8µM*; NPC1 prom act: inconclusive; Rab9 promoter act: inconclusive; ELG1 genotoxic: inconclusive
